Data reported in PubChem BioAssay AID1004 (SRMLSC, 2008).
Unmarked numbers belong to inactive results.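 How the source made its calls: active means viability at 10 µM of 29.74% or lower, 3 SD below the compound median; inactive means the rest.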

Assay: viability of HCT116 lacking mutant beta-catenin – cell-based, DP diverse set, validation, pilot screen (AID 1004)
Settings: HCT116 (mutant beta-catenin deleted) viability, CellTiter-Glo, 60 h; at 10 µM; hits give low values
Work on `C=C(CCC12O[C@H](C(=O)O)[C@@](O)(C(=O)O)[C@](C(=O)O)(O1)[C@H](OC(=O)/C=C/[C@@H](C)C[C@@H](C)CC)[C@H]2O)[C@@H](OC(C)=O)[C@H](C)Cc1ccccc1` yielded a viability of 100%.
For `CC(=O)N[C@H]1C(O[C@@H]2O[C@H](C[C@@H](O)[C@H]3O[C@@H](N4CCC(=O)NC4=O)[C@H](O)[C@@H]3O)[C@H](O)[C@H](O)[C@H]2NC(=O)/C=C/CCCCCCCCCCC(C)C)OC(CO)[C@@H](O)[C@@H]1O` (stereo partly specified), the viability was 55.1%.
Compound `NC(=O)c1cccc(N)c1` has a viability of 108%.
For `C[C@H]1c2cccc(O)c2C(O)=C2C(=O)[C@]3(O)C(O)=C(C(N)=O)C(=O)[C@@H](N(C)C)[C@@H]3[C@@H](O)[C@@H]21`, the viability was 107%.
Compound `C[C@@H]1CC[C@]2(C(=O)O)CC[C@]3(C)C(=CCC4[C@@]5(C)C[C@@H](O)[C@H](O)[C@@](C)(CO)C5CC[C@]43C)C2[C@H]1C` (stereo partly specified) has a viability of 100%.
`O=C(O)c1cc(=O)c2c(OCC(O)COc3cccc4oc(C(=O)O)cc(=O)c34)cccc2o1` showed a viability of 100%.
Compound `O=C(O)c1ccccc1O` has a viability of 103%.
Work on `OCCN(CCO)c1nc(N2CCCCC2)c2nc(N(CCO)CCO)nc(N3CCCCC3)c2n1` yielded a viability of 109%.
`CCN(CC)C(=S)SSC(=S)N(CC)CC` showed a viability of 76.5%.
`CC1(COc2ccc(CC3SC(=O)NC3=O)cc2)CCCCC1` (stereo unspecified) gave a viability of 97%.
`CC(C)C[C@H]1C(=O)N2CCC[C@H]2[C@]2(O)O[C@](NC(=O)[C@@H]3C=C4c5cccc6[nH]c(Br)c(c56)C[C@H]4N(C)C3)(C(C)C)C(=O)N12` gave a viability of 89.9%.
